Laboratory results taken from the supplement of paper PMC6555819.

Experiments:
Assay in all cases: PBM binding z-score (relative to random genomic background probes); higher = stronger binding; sequences stand for … in GC…GCGATTGACAGCGTAGAATGAAGG
[1] = test system: FXR:RXRa (NR concentration 270 nM, RXRa partner concentration 90 nM)
Outline: (§1)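 Binding z-scores take random background probes as their reference. They come from custom Agilent 4×180K protein-binding microarrays incubated 1 h with ligand-free nuclear receptor dimers, with antibodies against each partner (one per run) detecting binding. Scanned fluorescence was regression-normalized.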

[2] = test system: LXRa:RXRa (NR concentration 270 nM, RXRa partner concentration 90 nM)
Outline: as §1

[3] = test system: LXRa homodimer (NR concentration 270 nM)
Outline: as §1

[4] = test system: LXRb:RXRa (NR concentration 270 nM, RXRa partner concentration 90 nM)
Outline: as §1

[5] = test system: LXRb homodimer (NR concentration 270 nM)
Outline: as §1

[6] = test system: PPARa:RXRa (NR concentration 270 nM, RXRa partner concentration 90 nM)
Outline: as §1

[7] = test system: PPARg:RXRa (NR concentration 180 nM, RXRa partner concentration 90 nM)
Outline: as §1

[8] = test system: PPARg:RXRa 270nM:90nM, anti-RXR (NR concentration 270 nM, RXRa partner concentration 90 nM)
Outline: as §1

[9] = test system: PPARg:RXRa 30nM:10nM, anti-RXR (NR concentration 30 nM, RXRa partner concentration 10 nM)
Outline: as §1

[10] = test system: PPARg:RXRa 90nM:30nM, anti-RXR (NR concentration 90 nM, RXRa partner concentration 30 nM)
Outline: as §1

Sequence	PBM binding z-score [1]	PBM binding z-score [2]	PBM binding z-score [3]	PBM binding z-score [4]	PBM binding z-score [5]	PBM binding z-score [6]	PBM binding z-score [7]	PBM binding z-score [8]	PBM binding z-score [9]	PBM binding z-score [10]
TCATATATGTAAATGCTAGGTGAAAGTCCGATCT	0.494	0.5	0.273	0.561	0.139	0.627	0.741	1.86	3.23	2.59
AGTCAAAGTTCAGGACGAGGTAGCGTAAAGCACG	3.74	3.36	1.03	1.58	-0.21	3.13	4.27	4.86	1.87	3.74
TAGCCTAGGTCATGGGCCAGTATGCCACGCGAAC	4.69	3.46	0.00314	2.02	-0.474	4.18	4.02	3.65	0.999	2.81
ATCGAAAGGTCGAAGGTGAGTATGCCCACCCGAA	4.46	3.31	0.253	2.87	0.664	4.64	4.16	5.05	2.9	3.81
TAGCCTAGGTCAGGGGCCAGTATACCACGCGAAC	1.76	1.34	-0.415	1.88	-0.376	2.61	2.83	2.96	0.91	2.43
ATCGAAAGGGCGACGAGGTGAGTATACACCGTTT	0.314	0.222	-0.247	0.0783	-0.352	0.902	0.873	0.152	0.164	-0.136
ATAACGAGGGCACGCTGAGTTGATAGCAGAGTAG	0.657	1.11	-0.0272	0.34	0.00771	2.24	2.45	1.88	0.803	1.22
GCGACTGGGGCATCAGCATGTTACCATAACTTAA	-0.56	-0.551	-0.462	0.363	-0.493	0.258	0.836	0.643	-0.13	-0.0118
CGTAAAAGTTCAACTAAGGTAACGTAAAGCACGC	6.53	5.88	4.08	3.97	1.96	4.78	2.86	3.53	1.02	2.58
CCTGCTAGGTCATGGTCAGCTATTCTACAGTATG	3.41	2.49	0.199	1.79	-0.409	3.28	2.34	2.63	0.534	1.64
CCTACTGTGCCAAGGTCATTGATCAGTCAAAGCA	3.24	3.74	1.67	3.26	0.681	4.05	3.18	3.78	1.24	2.83
TCATATAGGTAAACTGGTGAAAGTCCGTAAGTTA	0.534	0.478	0.129	0.808	-0.0343	1.05	0.842	2.31	3.92	3.07
CCTAGTTGGTCAAGGTCACACAAGCTATAGGTAC	4.29	3.95	1.98	3.76	1.03	4.21	3.5	4.1	1.36	2.63
ACTATTAGTTGAGACGAGGGCTACCGATAGGTTG	-0.0056	-0.0365	-0.197	-0.414	0.162	-0.477	0.7	-0.127	0.174	0.0258
TCAGTCAGGTGAAGGTAACTCAGGTACGCAGTCG	1.03	1.75	-0.167	0.908	0.224	1.1	0.838	2.17	3.25	2.69
TCTTGTGGATCAAGCAGGTTAAGAAAGCCTGAGT	0.364	0.407	-0.212	0.444	-0.493	0.766	-0.54	1.07	2.27	1.58
GGTTACGGGTCAAAGGTTATAGCATGAATAGAAT	7.96	5.86	0.937	5.95	0.466	7.09	11.1	9.43	8.67	10.2
GCTTGTAGATCAAGGTTAAGAGAGACTAAGCTAA	-0.00904	0.508	-0.353	0.119	-0.894	1.36	0.796	2.03	0.342	1.44
CCTACTGGTCCACGAAAGGTCATTGATTCAGTGA	3.9	4.86	5.19	4.6	1.21	4.38	1.3	3.07	0.699	2.22
ACAGACAGGAGATGAAGGTAACTCAGGCTATCAT	0.323	0.193	0.173	0.229	0.489	0.00739	0.816	0.278	0.594	0.135
AGAACGAGGGCAATGAGTTGATAGGACGGGTGGC	0.234	0.0995	-0.497	-0.197	-0.468	1.05	1.48	0.681	0.137	0.397
CGAACGGGGGCATGAGTTGATAGCAAATGCCGAT	3.26	2.81	0.42	4.42	6.73	3.99	2.63	4.68	2.82	3.84
TCGAGTTGGTTACCAATGGGGCATTCAGCTTTCT	-0.51	-0.505	-1.1	-0.17	-0.988	-0.0256	-0.676	0.352	0.536	0.652
CCTGCTAGGTCAATGGTGAGCTAAAGCAGCTCGC	2.56	1.58	-0.54	0.808	-0.0982	2.57	2.46	2.99	1.2	2.5

Sequence	PBM binding z-score [1]	PBM binding z-score [2]	PBM binding z-score [3]	PBM binding z-score [4]	PBM binding z-score [5]	PBM binding z-score [6]	PBM binding z-score [7]	PBM binding z-score [8]	PBM binding z-score [9]	PBM binding z-score [10]
TGTCAAAGTTCAAAGATAACGTAAGTATCCACAC	6.56	6.17	4.28	4.11	2.1	5.01	7.86	6.97	4.95	6.88
CCAAGTTGGTCAAGGTCACACACGCTATAGGTAC	4.98	4.1	1.98	3.73	0.363	4.23	3.48	4.02	1.45	3.14
ACTATTAGTTAAGACGAGGGCAACCGATAGGTTG	0.44	0.122	0.165	0.211	0.232	0.271	0.646	-0.109	-0.17	-0.186
TCTAGCAGGGCAGAGGGTCACTCAAGAGGTACGG	1.06	1.06	-0.469	1.04	-0.996	2.51	2.06	3.48	2.03	3.63
TAGCCTTGGTCAGATCGGGCCAGTATACGCTATA	-0.504	-0.892	-0.925	-0.995	-0.904	-0.565	-0.0905	-0.29	-0.644	-0.566
GCTAGCCGGCCATTTGGGTCACTCAATGACGGGC	0.14	-0.0989	-0.475	-0.0153	-0.65	1.12	0.338	0.0131	-0.633	-0.159
TCATATATGTAAAAGGTGAAAGTCGGTGTGGTAA	0.511	1.25	-0.0169	1.75	0.0133	3.72	5.15	6.15	5.45	7
CCTAGTTGGTCACGGTCACACACGCTATAGGTAC	0.611	0.906	1.21	0.81	0.982	0.843	1.61	1.34	0.766	0.795
GCTTACGGGTCATAGGTTATAGCATGAATAGAAT	5.98	4.32	0.326	4.2	0.262	5.87	9.25	7.94	6.8	8.53
CAAACTAGGTCAAGAGGGCAAAGTCCGCTTCCCG	4.55	4	1.14	2.47	0.164	5.21	8.68	7.36	5.56	7.15
TCTAGTTAGTCAAAGGTCACACACTCGAAATGCG	5.6	5.78	4.78	5.34	1.76	5.98	8	7.8	6.86	8.1
CAAACTAGGTGACGAAAGGTCAAAGTCGAATGAC	5.48	6.5	5.58	5.5	2.04	6.16	8.73	7.47	4.53	7.2
AGTCAAAGTTCACTAGGTGACGTAAGATTCAGCT	5.44	5.36	3.15	3.09	0.835	5.06	7.82	7.04	3.81	6.5
CGTCCAAGGGCAAAGGTCAGTGAAGAGATGACGG	4.46	4.17	0.705	3.56	-0.199	5.39	8.11	7.1	5.37	7.34
TAGCCTAGGTCATGGTCCAGTATACCACGCGAAC	3.98	3.17	0.367	2.57	-0.0302	3.96	3.3	3.12	0.835	1.94
ATCTTTAGGTAACAAGTTCAGTGAAAGAGAGGAC	1.21	1.09	0.889	1.08	1.44	1.41	0.762	1.44	0.49	0.949
GCTAGTTGGTCAGTAAGAGGTCACACACCGGTCG	2.76	3.64	4.57	3.51	0.636	3.99	1.86	2.95	1.14	2.34
GCTGTTAGGTCAACTGATGGTCAGCTAAAGCTCG	4.8	3.67	0.551	2.5	1.02	3.78	2	2.74	0.501	1.61
TCTGCTAGGTTAACGATGGTCAGCTAATCTGCTA	-1.53	0.817	-0.894	-0.156	-0.756	0.393	-0.117	0.909	1.45	1.06
CCTACTGGGCCATCAGGTCATGGATATCAACGTT	1.24	1.22	0.743	1.49	-0.453	3.14	3.59	4.15	1.85	3.37
GCTGCTAGGTCAGGTTGGTCAGATAACGGGTACG	1.44	0.895	-0.305	0.708	0.0296	1.5	1.03	1.12	-0.213	0.38
CCTAGTTGGTCGAGGTCACACACGCTATAGGTAC	4.44	4.08	2.35	3.65	0.632	4.31	2.86	3.39	0.788	2.21
CCTTGCGGGTCAAGGTTATAGCACGGGTGGTACG	4.66	3.22	0.11	2.6	-0.432	4.96	5.05	5.18	2.05	4.21
AGTCACAGTTCATCTAGGTAACGTAAGATATGCT	2.21	2.57	1.29	1.54	0.388	2.11	1.85	1.88	0.525	1.04
